The list is not random: actives were taken first. Their share in the collection is about 22%.
LmPK inh – inhibitors of Leishmania mexicana pyruvate kinase. purified LmPK, Kinase-Glo ATP luminescence, 1 h. Potency, µM (highest dose often 57.5 µM), for inactives: at the top dose activity change, negative = inhibition, usual class: inhibitors. 0.37% of 290,000 active. AID 1721; further: potency means the concentration at half of the fitted maximal effect; on the % scale 0 is the no-effect control and ±100 the full control effect
Target sequence (Q27686 whole entry, looked up): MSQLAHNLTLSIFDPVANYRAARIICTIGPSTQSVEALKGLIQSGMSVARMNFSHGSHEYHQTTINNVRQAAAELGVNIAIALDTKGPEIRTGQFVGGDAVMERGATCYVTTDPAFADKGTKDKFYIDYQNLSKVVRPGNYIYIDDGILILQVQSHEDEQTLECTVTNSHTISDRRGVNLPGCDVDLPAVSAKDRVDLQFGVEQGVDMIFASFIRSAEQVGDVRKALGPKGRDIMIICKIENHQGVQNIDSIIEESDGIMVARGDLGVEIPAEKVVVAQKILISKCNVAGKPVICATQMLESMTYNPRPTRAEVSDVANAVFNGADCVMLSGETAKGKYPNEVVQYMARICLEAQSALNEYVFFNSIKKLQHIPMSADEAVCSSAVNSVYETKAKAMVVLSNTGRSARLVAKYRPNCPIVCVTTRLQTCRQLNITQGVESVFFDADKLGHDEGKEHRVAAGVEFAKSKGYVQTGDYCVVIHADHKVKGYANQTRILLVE
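ATP generated from ADP (0.1 mM) and PEP (0.5 mM) by 0.1 nM LmPK over 1 h at room temperature (pH 7.2 imidazole buffer) was detected by coupled luciferase luminescence. Values were normalized to uninhibited and no-enzyme wells.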
Cycloheximide cs – counter-screen hit for Shiga toxin inhibitors, cycloheximide; cell reporter, cycloheximide protein synthesis inhibition counterscreen; max response, %; 12% of 300,000 active; in the data active means max response mostly above about 13%, no sharp cut-off; inactive means mostly below about 14%; further: read at 38.3 µM for the half of the compounds with a filed dose; 0% is about no effect
Pf growth 96h – inhibits malaria parasite growth, 96 h; Potency, µM (doses to about 28.7 µM), for inactives: at the highest dose activity change, negative = inhibition, hits mostly inhibitors; P. falciparum luciferase reporter growth, 96 h; AID 504834; 6.9% of 320,000 active; further: potency means the concentration at half of the fitted maximal effect; on the % scale 0 is the no-effect control and ±100 the full control effect
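Infected RBCs, 2% Hct / 0.05% parasitemia final; luciferase-reporter P. falciparum; cpd 96 h, 37 C, 5% CO2; luciferase detection reagent; luminescence.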
Shiga toxin inh – inhibitors of Shiga toxin in Vero cells. inhibition, % at 38.7 µM. AID 2315. Vero cells, Shiga toxin protein synthesis inhibition reporter. 9.2% of 290,000 active; in the data active means inhibition mostly above about 28%, no sharp cut-off; inactive means mostly below about 43%; further: 0% is about no effect
Pf growth 48h – P. falciparum growth inhibition at 48 hours (one generation); P. falciparum luciferase growth in erythrocytes, 48 h; Potency, µM (doses to about 28.7 µM), for inactives: top-dose activity change, negative = inhibition, usual class: inhibitors; 5.9% of 310,000 active; further: potency means the concentration at half of the fitted maximal effect; on the % scale 0 is the no-effect control and ±100 the full control effect
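Cell-based growth assay: transgenic P. falciparum expressing firefly luciferase, cultured in red cells within RPMI 1640 containing 0.5% w/v Albumax, 24 mM bicarbonate and gentamycin. A drop in luciferase activity indicates inhibition.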
* hit, by the source's call; ? = inconclusive; · = not tested or not shown. Unless noted, the call rests on the fitted dose curve; in most records, active means well fitted inhibition curve with a large enough effect; inconclusive means small, poorly fitted or top-dose-only effect, or another doubt; inactive means no such curve, though single readings can be large or run the other way.

SMILES | LmPK inh | Cycloheximide cs | Pf growth 96h | Shiga toxin inh | Pf growth 48h
CCCCCCCNC(=O)C1(CC2CC(c3cccc(Br)c3)=NO2)CCN(C(=O)OC(C)(C)C)CC1 (configuration not stated) | -1.0% | 15.2* | 4.65µM* | 15.4 | ?
CS(=O)(=O)N1CCN(Cc2ccc(C(F)(F)F)cc2)CC1 | -2.4% | 3.4 | 9.28µM* | -5.2 | ·
COc1ccc2[nH]c3ccccc3c2c1 | -0.1% | 32.4* | · | 58.3 | 8.9%
CC1CN(CC(O)COc2ccc(C#N)cc2)CCN1CC(O)COc1ccc(C#N)cc1 (configuration not stated) | 1.0% | -5.8 | -6.3% | 22.3 | -6.9%
COc1ccc([C@@]2(C(C)C)ON(c3ccccc3C(F)(F)F)C2=O)cc1 | · | · | 0.294µM* | · | 0.329µM*
Cc1cc2c(N=O)c(NO)ccc2[nH]1 | -1.4% | 10.5 | 41.5% | 50.1 | 3.7µM*
Cc1cc(C)c(C(=O)/C=C/c2ccc3c(c2)OCO3)c(=O)[nH]1 | 3.5% | 2.7 | 69.5% | 14.8 | 0.0%
Cc1cc(N/N=C/c2ccc([N+](=O)[O-])o2)nc2ccccc12 | -3.9% | 15.4* | 5.86µM* | 48.1* | 4.65µM*
COc1ccccc1Nc1nc(N)nc(CN2CCN(c3ccccc3)CC2)n1 | 6.1% | 8.1 | · | -16.0 | -28.7%
CC(=O)Nc1ccc(NC(=O)C(C)OC(=O)c2ccccc2NS(=O)(=O)c2cccs2)cc1 (configuration not stated) | -0.8% | -0.9 | ? | -2.2 | -5.2%
Cc1cc(Br)cn2ccnc12 | -1.0% | 4.9 | ? | -7.9 | 5.6%
COc1ccc(-c2cc3c(=O)n(CC(=O)NCc4ccccc4OC)ncn3n2)cc1 | -2.3% | 1.4 | 3.8% | -3.2 | -12.2%
Cc1cccc([C@@H]2[C@@H]3C(=O)N(Cc4ccccc4)C(=O)[C@@H]3[C@]3(C)C(=O)N(c4cccc(F)c4)C(=O)N23)c1 | · | · | ? | · | 10.4µM*
O=C(Nc1c2c(nc3c1CCC3)CCCC2)c1ccccn1 | -2.9% | -1.5 | 19.2% | -5.4 | 17.1%
Brc1ccc(-c2nc(-c3ccncc3)no2)cc1 | 5.4% | 7.0 | 5.3% | 25.0 | 94.1%
C=CCNC(=S)NNC(=O)COc1ccc2cc(Br)ccc2c1 | -2.2% | 43.6* | ? | 100.6* | 68.0%
CCN(CC(=O)N1CCCCCC1)S(=O)(=O)c1ccc(Cl)cc1 | -1.2% | -1.5 | 18.7% | -2.3 | ?
COc1ccccc1OCCNc1ccc(S(=O)(=O)N2CCCC2)cn1 | · | · | 0.0% | · | -18.9%
O=C(CSc1nncn1-c1ccccn1)Nc1cccc(Cl)c1 | -2.4% | -0.5 | -28.1% | -10.5 | -0.5%
CCOC(=O)c1csc(NC(C)=O)n1 | 2.0% | 28.1* | ? | 28.1 | 82.4%
Cc1nc2ccccc2n1CCN1CCOCC1 | 6.7% | 15.5 | 24.2% | 23.3 | 34.1%
COc1ccccc1C(=O)NCCC(=O)NCC(c1ccc(F)cc1)N1CCOCC1 (configuration not stated) | · | · | 10.2% | · | 4.0%
CC(=O)NNc1ncnc2ccccc12 | 4.3% | 8.3 | 25.3% | 2.8 | 22.6%
CCOC(=O)c1cc(-c2ccccc2)n(Cc2cc(CC)no2)n1 | · | · | 90.5% | · | -4.3%
CCN(CCCNC(=O)c1cc2c(-c3cccc(OC)c3)nn(C)c2s1)Cc1ccccc1 | 5.8% | -0.4 | 9.2% | -4.6 | 2.33µM*
SMILES | LmPK inh | Cycloheximide cs | Pf growth 96h | Shiga toxin inh | Pf growth 48h
O=C(COC(=O)c1ccc(-c2cnc3ccccc3n2)cc1)c1ccccc1 | 6.0% | 10.9 | 3.3% | 9.6 | 42.1%
Cc1ccc(S(=O)(=O)N2CCN(C(=O)c3cc(=O)c4ccccc4o3)CC2)cc1 | -1.6% | 9.6 | ? | 15.2 | -7.8%
Cc1nc2ccccc2n1CCCOc1ccccc1 | -4.1% | 20.8* | ? | 47.2* | 249.6%
CCCC1=Nc2cc(C(=O)NCCCOC(C)C)ccc2Sc2ccccc21 | 6.2% | -4.5 | 10.1% | -5.0 | 11.7µM*
CC(O)CNC(=O)c1ccc(-c2nn(C)c(=O)c3ccccc23)cc1 (configuration not stated) | -2.9% | -2.2 | 7.3% | -6.8 | ·
Cc1ccc(CNC(=O)COc2ccc(S(=O)(=O)N3CCOCC3)cc2)cc1 | · | · | ? | · | 11.7%
O=C(O)c1ccc(NC(=O)c2ccco2)c(NC(=O)c2ccco2)c1 | -1.7% | 0.7 | 6.8% | 9.7 | 30.2%
CCCCNC(=O)C1CC(c2cccc(F)c2)=NO1 (configuration not stated) | -5.6% | 33.4* | 67.0% | 57.5* | 55.1%
CC1SC(=NC(=O)C(C)N2C(=O)c3ccccc3C2=O)NC1=O (configuration not stated) | 4.1% | -2.7 | 46.5% | -2.6 | -25.8%
NC(=O)[C@H]1CC2(CC(c3cccc(NC(=O)COc4ccc(Cl)cc4)c3)=NO2)CN1C(=O)c1ccccc1C(=O)c1ccccc1 (some centres not stated) | 3.2% | -3.5 | 11.7µM* | -5.1 | 11.7µM*
COc1ccc(Oc2coc3c(CN4CCOCC4)c(O)ccc3c2=O)cc1 | -1.3% | 11.1 | 2.94µM* | 5.8 | ·
O=S(=O)(Nc1cccc(-c2cn3c(n2)SCC3)c1)c1ccc(F)cc1F | 1.6% | 5.3 | -24.3% | 3.3 | -28.7%
CN(c1ccccc1)c1ccc(/C=C(\CCC(=O)O)c2nc3ccccc3s2)cc1[N+](=O)[O-] | 3.0% | 16.5* | -5.0% | 21.3 | 3.5%
Cc1cccc(NC(=O)[C@H](Cc2c[nH]c3ccccc23)NC(=O)[C@@H]2Cc3ccccc3CN2)c1 | -6.2% | 13.6* | 11.7µM* | 15.9 | 8.28µM*
O=C(COc1ccc(-c2ccccc2)cc1)NNC(=O)Nc1ccc(F)cc1F | 2.3% | 1.4 | ? | -11.2 | 20.5%
Cc1ccc(CNC(=O)COC(=O)c2cccc(S(=O)(=O)N3CCCCC3)c2)cc1 | · | · | 4.1% | · | 7.5%
COc1ccc2[nH]c(=O)c(-c3nnn(-c4ccccc4)n3)cc2c1 | 4.4% | 1.8 | ? | 23.8 | 7.9%
O=C(CCc1nnc(CCCc2ccccc2)o1)NCC(F)(F)F | 2.8% | 36.2* | 0.5% | 38.8* | 14.6%
O=C1C2CC=CCC2C(=O)N1c1ccc(NCCc2ccc(Cl)cc2)c([N+](=O)[O-])c1 (configuration not stated) | -2.2% | -3.4 | 323.5% | 5.7 | 1.6%
Cc1ccc2nc(NC(=O)CN(C)S(=O)(=O)c3ccc(Br)s3)sc2c1 | 0.3% | 26.1* | 9.28µM* | 32.2 | ·
Cn1c(N)c(C(=O)COC(=O)C2CCCC2)c(=O)n(C)c1=O | 5.2% | -1.9 | 2.5% | 26.6 | -0.1%
COc1cc(C2CC(=O)Oc3c(C(CCN4CCCC(C)C4)c4ccc(N(C)C)cc4)c(OC)cc(OC)c32)cc(OC)c1OC (configuration not stated) | 6.1% | -6.0 | ? | 11.5 | 13.1µM*
CCSc1sccc1C1C(C#N)=C(N)N(c2cccnc2)C2=C1C(=O)CCC2 (configuration not stated) | 0.6% | -2.8 | 239.1% | 1.2 | 11.7µM*
Cc1c(Cl)cccc1NC(=O)CCN1C(=O)C2CC=CCC2C1=O (configuration not stated) | -3.9% | -5.0 | 5.22µM* | -9.4 | 12.6%
Cc1ccc(NC(=O)COC(=O)c2ccc(C)c(S(=O)(=O)N3CCOCC3)c2)cc1 | · | · | 0.4% | · | 24.7%
